MCF10A rereplic – induces DNA re-replication in MCF 10a normal breast cells | MCF 10A DNA re-replication, Hoechst nuclear intensity, 48 h | Potency, µM (doses to about 46.1 µM), hits mostly activators | 350,000 tested, 2.9% active; further: nearly all actives have a fitted effect of over 50% in size
VP16 counter – counter-screen for ROR gamma inhibitors: Gal4-VP16 reporter | AID 2546 | Drosophila S2 Gal4-VP16 UAS-luciferase, luminescence, 20 h | Potency, µM (titrated, usually from 53.6 µM), actives largely listed as inhibitors | 310,000 tested, 3.5% active;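 further: Gal4-VP16 expression switched on by copper sulfate through the metallothionein promoter; nearly all actives have a fitted effect of over 50% in size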
Chronic BCR inh – inhibitors of chronic active B-cell receptor signaling; 340,000 tested, 0.05% active; Potency, µM (titrated, usually from 46.1 µM), most hits filed as inhibitors; ABC-DLBCL IkBa-CBG/CBR reporter, luminescence ratio, 4 h; active means well fitted inhibition curve with a large enough effect in the signal ratio, with a control signal flat, not every such curve was filed as active; inconclusive means small, poorly fitted or top-dose-only effect, or effect the other way, or a change in a side signal; the % refers to the signal ratio
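Compounds up to 46 uM were incubated four hours with TMD8 cells whose green CBG68 luciferase is fused to IkappaBalpha; red CBR luminescence normalised the signal, and concentration-effect curves were fitted to fusion, red and ratio data.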
RORgamma inh – inhibitors of mouse ROR gamma transcriptional activity; P51450; Potency, µM (doses to about 53.6 µM), usual class: inhibitors; 310,000 tested, 5.4% active; Drosophila S2 Gal4-RORgamma UAS-luciferase reporter, 20 h; further: nearly all actives have a fitted effect of over 60% in size
Target sequence (P51450 whole entry, looked up, the tested form may be a part): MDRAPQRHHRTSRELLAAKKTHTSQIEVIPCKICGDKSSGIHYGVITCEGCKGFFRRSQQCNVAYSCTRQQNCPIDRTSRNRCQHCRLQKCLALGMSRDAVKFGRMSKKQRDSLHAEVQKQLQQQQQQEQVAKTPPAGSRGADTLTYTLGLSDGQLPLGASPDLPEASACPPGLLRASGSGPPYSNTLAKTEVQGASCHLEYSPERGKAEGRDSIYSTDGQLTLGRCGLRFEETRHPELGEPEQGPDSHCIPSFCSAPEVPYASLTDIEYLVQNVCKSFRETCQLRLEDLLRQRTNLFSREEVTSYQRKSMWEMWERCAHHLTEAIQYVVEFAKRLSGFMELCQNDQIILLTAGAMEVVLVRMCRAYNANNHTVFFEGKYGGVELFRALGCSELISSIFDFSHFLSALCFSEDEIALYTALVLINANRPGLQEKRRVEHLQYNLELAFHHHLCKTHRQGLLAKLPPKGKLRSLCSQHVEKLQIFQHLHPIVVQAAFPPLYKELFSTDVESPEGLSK
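Using a luciferase readout, inhibitors were identified by reduced reporter activity in Drosophila cells coexpressing a copper-inducible Gal4–ROR gamma fusion and UAS-driven Photinus luciferase, incubated 20 hr after 700 uM copper sulfate.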
SW480 rerep – induces DNA re-replication in SW480 colon adenocarcinoma cells; 340,000 tested, 1.8% active; SW480 DNA re-replication, Hoechst DNA content imaging, 48 h; Potency, µM (top dose mostly 46.1 µM), hits mostly activators; further: nearly all actives have a fitted effect of over 55% in size
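DNA re-replication was detected as more nuclei of elevated Hoechst intensity after 48 hr exposure to compound (23 nL pinned per well of 250 cells).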
Giardia killer – kills Giardia lamblia; 340,000 tested, 0.15% active; AID 540267; Giardia lamblia trophozoite viability; activity change, % at 7.66 µM, hits read low; in the data active means activity change below about -80%; inconclusive means between about -30% and that limit;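 further: parasites exposed to compound for two days anaerobically before the ATP read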
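Compounds were tested on trophozoites seeded at 100 cells/well and held 48 hrs at 37 deg C anaerobically. An ATP-based luminescent kit measured the remaining live cells.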
Of the large screens only hits and unclear results are named; the others gave an inactive call. In the library only some 8.3% were active in any assay of this set; here they are far more common. Unless noted, the call rests on the fitted dose curve; in most records, active means well fitted curve in the direction sought with a large enough effect; inconclusive means small, poorly fitted or top-dose-only effect, or another doubt; inactive means no such curve, though single readings can be large; an effect the other way counts as inactive or inconclusive.

O=C(Nc1c2c(nc3ccccc13)CCCC2)c1ccccc1F	none
N#Cc1ccccc1Cn1cc(/C=C/[N+](=O)[O-])c2ccccc21	MCF10A rereplic 4.11µM, VP16 counter 20µM, Chronic BCR inh inconclusive, RORgamma inh inconclusive, SW480 rerep inconclusive
Cc1ccc(C)c(NC2=NS(=O)(=O)c3ccccc32)c1	Chronic BCR inh inconclusive
Clc1ccccc1OCc1nnc(-c2ccccc2Br)o1	VP16 counter inconclusive, Chronic BCR inh inconclusive
CCNc1cc2c(cc1O)CCC1C2CCC2(C)C(O)CCC12 (configuration not stated)	MCF10A rereplic inconclusive, SW480 rerep inconclusive (no result: VP16 counter, Chronic BCR inh, RORgamma inh)
N#C/C(=C(/O)COC(=O)COc1cccc(Br)c1)c1nc2ccccc2[nH]1	VP16 counter 12.6µM, Chronic BCR inh inconclusive, Giardia killer inconclusive
Cc1cc(C)c(C#N)c(SCC(=O)c2cccs2)n1	Chronic BCR inh inconclusive
COc1cc(/C=C(\NC(=O)c2ccccc2)C(=O)Nc2nccs2)ccc1OC(C)=O	SW480 rerep inconclusive
COc1cc(/C=C(\C#N)C(N)=O)cc(CSc2nc3ccccc3s2)c1O	VP16 counter 14.1µM, RORgamma inh 5.62µM (no result: MCF10A rereplic, Chronic BCR inh, SW480 rerep, Giardia killer)
CC[C@H]1C(c2ccc(F)cc2)=NN(c2ccccc2)[C@@H]1CO	MCF10A rereplic 6.51µM, VP16 counter inconclusive, Chronic BCR inh inconclusive, SW480 rerep inconclusive
N#CCOc1ccccc1/C=C/c1nc2ccccc2c(=O)[nH]1	VP16 counter inconclusive, RORgamma inh inconclusive, SW480 rerep 13µM
C=C1CCN(C(CC(C)C)C(=O)O)S(=O)(=O)c2ccccc21 (configuration not stated)	none (no result: MCF10A rereplic, Chronic BCR inh, SW480 rerep)
CCOc1ccc(C(NC(=O)c2ccco2)c2ccc(OC)c(OC)c2)cc1 (configuration not stated)	MCF10A rereplic 3.66µM, Chronic BCR inh inconclusive, SW480 rerep inconclusive
S=C(Nc1ccc(Oc2ccccc2)cc1)NC1CCCCC1	MCF10A rereplic inconclusive, Chronic BCR inh inconclusive, RORgamma inh 2.24µM
COc1ccc(-c2nn(-c3ccccc3)cc2C(=O)NC(=S)NNC(=O)c2ccncc2)cc1	MCF10A rereplic inconclusive, Chronic BCR inh inconclusive, RORgamma inh 6.3µM, SW480 rerep inconclusive
Cc1cc(N/N=C/c2cccc([N+](=O)[O-])c2)nc(-n2nc(C)cc2C)n1	MCF10A rereplic inconclusive, VP16 counter 1µM, RORgamma inh 0.11µM, SW480 rerep 3.7µM
Cc1oc2c(c1C(=O)O)C(=O)c1ccccc1C2=O	VP16 counter inconclusive, RORgamma inh inconclusive, Giardia killer inconclusive
COc1ccc2oc(=O)c(/C(C)=N/NC(=O)c3ccncc3)cc2c1	VP16 counter inconclusive, Chronic BCR inh inconclusive, RORgamma inh 13µM
O=C(C1CCCN(Cc2nc(-c3cccs3)no2)C1)N1CCOCC1 (configuration not stated)	none
CN(C(=S)Nc1ccc(Oc2ccccc2)cc1)C1CCCCC1	MCF10A rereplic inconclusive, VP16 counter inconclusive
COc1cc2c(cc1OC)C(c1ccc(SC)cc1)CC(=O)N2 (configuration not stated)	MCF10A rereplic 4.6µM, Chronic BCR inh inconclusive
Cc1cccc(C)c1NS(=O)(=O)c1ccc(NC(=O)c2ccc(Cl)c([N+](=O)[O-])c2)cc1	MCF10A rereplic inconclusive, VP16 counter inconclusive, Chronic BCR inh inconclusive, SW480 rerep inconclusive
Cc1cccc(C(=O)NN/C=C/C(=O)c2ccccc2)c1	VP16 counter 5µM, Chronic BCR inh inconclusive, RORgamma inh 6.3µM
CCOC(=O)c1c(S(=O)(=O)Nc2ccccn2)c(C)n(C)c1C	Giardia killer inconclusive
CCN(CC)C(=O)c1[nH]cnc1C(=O)Nc1ccon1	MCF10A rereplic inconclusive (no result: VP16 counter, RORgamma inh)
N#CCc1nc(C(c2ccccc2)c2ccccc2)no1	MCF10A rereplic inconclusive, Chronic BCR inh inconclusive, RORgamma inh inconclusive
Cc1nc(NCc2ccccc2)c2nc(-c3ccccc3)n(CCCN3CCCCC3C)c2n1 (configuration not stated)	none (no result: MCF10A rereplic, Chronic BCR inh, SW480 rerep, Giardia killer)
O=C(/C(=N\Nc1ccc([N+](=O)[O-])cc1)Sc1nnnn1-c1ccccc1)c1ccccc1	MCF10A rereplic inconclusive, VP16 counter inconclusive, RORgamma inh inconclusive
Cc1ccc2nc3nc(NCC4CCCO4)c(C(=O)NC4CCCC4)cc3c(=O)n2c1 (configuration not stated)	MCF10A rereplic 2.6µM
COc1ccc(OC)c(NC(=O)c2cnc(Nc3ccccc3OC)c3ccccc23)c1	SW480 rerep 3.26µM
CC(C1CC1)N(Cc1ccccc1)C(=O)NC(=O)c1ccccc1 (configuration not stated)	none
CCOc1ccc(Br)cc1C1C(C(=O)OC)=C(N)Oc2cc(N(C)C)ccc21 (configuration not stated)	MCF10A rereplic 10.3µM, Chronic BCR inh inconclusive, SW480 rerep inconclusive
Cc1cccc(OCc2n[nH]c(=S)o2)c1	Chronic BCR inh inconclusive
O=C1/C(=C\c2ccco2)SC(=S)N1c1ccc(O)cc1	Chronic BCR inh inconclusive, SW480 rerep 20.6µM

Screening data as filed in PubChem BioAssay.
